Measurements: PubChem BioAssay (Tox21)
Results filed as inconclusive are left out. Calls of active or inactive are those of the source. Calls follow the shape of the full dose curve.

molecular target: Acetylcholinesterase (Homo sapiens) (UniProt P22303); assay: Acetylcholinesterase (AChE) small molecule antagonists: colormetric cell-based qHTS assay (AID 1347395); conditions: SH-SY5Y cells AChE activity, colorimetric (Ellman); series mostly up to 115 µM; activity, negative = inhibition: at the top concentration; also: nearly all actives have a fitted effect of over 30% in size
Sequence (P22303 whole entry, looked up): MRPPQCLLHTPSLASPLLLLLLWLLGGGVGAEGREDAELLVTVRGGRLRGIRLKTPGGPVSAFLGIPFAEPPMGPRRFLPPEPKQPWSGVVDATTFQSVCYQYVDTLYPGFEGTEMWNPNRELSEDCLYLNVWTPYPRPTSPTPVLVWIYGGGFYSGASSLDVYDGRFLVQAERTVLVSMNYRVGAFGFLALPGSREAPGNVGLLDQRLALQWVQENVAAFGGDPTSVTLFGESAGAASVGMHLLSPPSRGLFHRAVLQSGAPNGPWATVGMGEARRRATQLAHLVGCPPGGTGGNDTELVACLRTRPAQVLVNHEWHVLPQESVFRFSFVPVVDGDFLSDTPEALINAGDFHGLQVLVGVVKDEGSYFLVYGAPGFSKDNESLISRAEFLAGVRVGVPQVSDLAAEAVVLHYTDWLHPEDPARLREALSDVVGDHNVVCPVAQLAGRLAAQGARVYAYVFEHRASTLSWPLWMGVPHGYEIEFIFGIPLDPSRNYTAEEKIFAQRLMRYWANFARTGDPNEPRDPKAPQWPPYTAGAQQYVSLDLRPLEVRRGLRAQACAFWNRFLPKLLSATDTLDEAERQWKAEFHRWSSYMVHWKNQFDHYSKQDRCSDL
Summary of the method: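 SH-SY5Y cells, plated overnight at 37 C, were exposed to compounds for 30 min at 37 C and 5% CO2. Acetylthiocholine plus DTNB was then added, and thiocholine from endogenous AChE was quantified colorimetrically after 90 min at 37 C.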
% is scaled to controls: 0 for no effect and ±100 for the full control effect.

| Structure (SMILES) | Potency | activity, negative = inhibition |
| --- | --- | --- |
| C#C[C@]1(O)CC[C@H]2[C@@H]3CCC4=Cc5oncc5C[C@]4(C)[C@H]3CC[C@@]21C | inactive | – |
| CC(=O)Nc1ccc(/C=N/NC(N)=S)cc1 | – | -8.46% [at 52.9 µM] (inactive) |
| CC(C)=CCCC(C)CCO (stereo not given) | inactive | – |
| CC(C)(CCC(=O)O)C(=O)O | – | 1.12% (inactive) |
| CCCCOC(=O)CCS | – | 1.83% (inactive) |
| O=C(O)Cc1cccc(-c2cc(CCCCCCc3ccc(O[C@H]4O[C@H](CO)[C@@H](O)[C@H](O)[C@@H]4O)c(-c4cccc(CC(=O)O)c4)c3)ccc2O[C@H]2O[C@H](CO)[C@@H](O)[C@H](O)[C@@H]2O)c1 | – | 1.5% [at 0.435 µM] (inactive) |
| Cc1cc(O)c(Cl)cc1C | – | -4.83% (inactive) |
| O=C(O)CN(CCN(CC(=O)O)CC(=O)O)CCN(CC(=O)O)CC(=O)O | – | 0.969% [at 23.6 µM] (inactive) |
| CCOC(=O)C(O)c1ccccc1 (stereo not given) | – | -0.705% [at 52.9 µM] (inactive) |
| NCCNC(=O)c1ccc(Cl)cn1 | – | 0.773% [at 52.9 µM] (inactive) |
| CCn1c2ccccc2c2cc([N+](=O)[O-])ccc21 | – | -1.26% (inactive) |
| COC(=O)C1CCC(C(=O)OC)CC1 (stereo not given) | inactive | – |
| O=C1NCN(c2ccccc2)C12CCN(CCCC(c1ccc(F)cc1)c1ccc(F)cc1)CC2 | – | 2.64% [at 52.9 µM] (inactive) |
| COc1ccc(S(=O)(=O)N2C(=O)[C@@](c3ccccc3OC)(N3C[C@H](O)C[C@H]3C(=O)N(C)C)c3cc(Cl)ccc32)c(OC)c1 | – | -3.92% (inactive) |
| CN(C)CCOC(C)(c1ccccc1)c1ccccn1 (stereo not given) | inactive | – |
| CCCCCCCCCC=O | – | 1.99% (inactive) |
| CC1=CC[C@H](C(C)C)C=C1 | – | -6% (inactive) |
| O=S(=O)(O)c1cccc(S(=O)(=O)O)c1 | – | 0.0559% (inactive) |
| Nc1cc(S(=O)(=O)O)ccc1S(=O)(=O)O | – | 2.49% (inactive) |
| CC(C)(Oc1ccc(Cl)cc1)C(=O)OCCCOC(=O)C(C)(C)Oc1ccc(Cl)cc1 | – | 1.59% [at 52.9 µM] (inactive) |

| Structure (SMILES) | Potency | activity, negative = inhibition |
| --- | --- | --- |
| O=C1CC(c2ccc(Cl)cc2)CC(=O)N1 | – | 1.01% [at 52.9 µM] (inactive) |
| COC(=O)c1c(Cl)c(Cl)c(C(=O)OC)c(Cl)c1Cl | inactive | – |
| C[C@]12CC[C@H]3[C@@H](CCC4=CC(=O)CC[C@@]43C)[C@@H]1CC[C@@H]2C(=O)CO | inactive | – |
| c1ccc(CNc2ncnc3c2ncn3C2CCCCO2)cc1 (stereo not given) | – | -8.66% (inactive) |
| C=CCOCC(CO)(COCC=C)COCC=C | – | -4.03% [at 52.9 µM] (inactive) |
| CC(=O)NCCO | – | 4.35% (inactive) |
| Oc1ccc(OCc2ccccc2)cc1 | inactive | – |
| CC(C)(CO)CO | inactive | – |
| N[C@@H](Cc1c[nH]c2ccc(O)cc12)C(=O)O | inactive | – |
| CC(C)OCC1CO1 (stereo not given) | – | 2.46% (inactive) |
| CCCCC(CC)C(=O)OCCOCCOCCOCCOC(=O)C(CC)CCCC (stereo not given) | – | -3.18% (inactive) |
| CCN(CC)C(=O)C1CN2CCc3cc(OC)c(OC)cc3C2CC1OC(C)=O (stereo not given) | – | -0.675% [at 52.9 µM] (inactive) |
| CC(C)N1C(=O)c2ccccc2C1=O | – | -3.23% (inactive) |
| O=C1OC2(c3ccc(O)cc3Oc3cc(O)ccc32)c2ccc(N=C=S)cc21 | – | 5.8% (inactive) |
| CCC(=O)c1ccc(O)cc1 | – | 1.24% [at 52.9 µM] (inactive) |
| CCCOCCO | inactive | – |
| CCOC(=O)c1cc(=O)c2c(OCC(COc3cccc4oc(C(=O)OCC)cc(=O)c34)OC(=O)[C@@H](N)CCCCN)cccc2o1 | – | 2.44% [at 52.9 µM] (inactive) |
| O=C=NC1CCC(CC2CCC(N=C=O)CC2)CC1 (stereo not given) | – | -7.19% (inactive) |
| Cc1cc(C)n(CO)n1 | – | -1.02% (inactive) |
| O=C(O)CCC(=O)OC[C@@H](NC(=O)C(Cl)Cl)[C@H](O)c1ccc([N+](=O)[O-])cc1 | – | -0.0881% [at 52.9 µM] (inactive) |
